The antibiotic and cytotoxicity screens of Wong et al. (2023)
Screen size: about 39,000 compounds; about 3,300 (8.5%) were called active. The sample as a whole holds a higher share of actives than the screen did.

Tested on: HepG2
Assay: cytotoxicity call (relative viability < 0.9)
Details: 10 µM

Question: For O=C(Nc1ccc(-c2nc3ccc(NC(=O)c4ccc(Cl)cc4)cc3[nH]2)cc1)c1ccc(Cl)cc1, which cytotoxicity call is on record?
Answer: The cytotoxicity call was “active”.

Question: C[C@@H]1CN([C@H](C)CO)C(=O)Cc2cc(NC(=O)c3ccncc3)ccc2O[C@@H]1CN(C)C(=O)Nc1ccc2c(c1)OCO2 was tested. Which cytotoxicity call did it give?
Answer: The cytotoxicity call was “inactive”.

Question: With C[C@@H]1CCCCO[C@H](CN(C)S(=O)(=O)c2ccc(Cl)cc2)[C@H](C)CN([C@@H](C)CO)C(=O)c2cc(NS(=O)(=O)c3ccccc3)ccc2O1 as the compound, how does the cytotoxicity call read?
Answer: The cytotoxicity call was “inactive”.

Question: For COc1ccc(CN(C)C[C@@H]2OCCCC[C@@H](C)Oc3ccc(NC(=O)Nc4ccc(OC)cc4)cc3C(=O)N([C@H](C)CO)C[C@@H]2C)cc1, which cytotoxicity call is on record?
Answer: The cytotoxicity call was “inactive”.

Question: With Cc1noc(C)c1NC(=O)Nc1ccc2c(c1)CC(=O)N([C@H](C)CO)C[C@H](C)[C@@H](CN(C)Cc1ccc(C(=O)Nc3ccccc3N)cc1)O2 as the compound, how does the cytotoxicity call read?
Answer: The cytotoxicity call was “inactive”.

Question: How did the cytotoxicity call turn out when COc1ccccc1CN1C(=O)c2ccccc2[C@](Cc2ccccc2I)(C(=O)O)[C@@H]1c1ccc(CO)cc1 was run?
Answer: Its cytotoxicity call is “inactive”.

Question: How did the cytotoxicity call turn out when CC(C)NC(=O)N(C)C[C@@H]1Oc2c(NC(=O)Nc3ccc4c(c3)OCO4)cccc2C(=O)N([C@H](C)CO)C[C@H]1C was run?
Answer: Its cytotoxicity call is “inactive”.

Question: Which cytotoxicity call does the source give for NC(=S)c1ccc(-n2cncn2)nc1 here?
Answer: The cytotoxicity call was “inactive”.

Question: For COc1cccc(NC(=O)N(C)C[C@@H]2Oc3ncc(C#Cc4cccnc4)cc3C(=O)N([C@@H](C)CO)C[C@H]2C)c1, which cytotoxicity call is on record?
Answer: Its cytotoxicity call is “inactive”.

Question: For C[C@@H]1CN([C@@H](C)CO)C(=O)c2cc(NC(=O)Nc3ccccc3)ccc2O[C@@H]1CN(C)S(C)(=O)=O, which cytotoxicity call is on record?
Answer: The cytotoxicity call was “inactive”.

Question: Cc1ccc(S(=O)(=O)N(C)C[C@H]2Oc3ccc(NS(=O)(=O)c4cccs4)cc3C(=O)N([C@H](C)CO)C[C@H]2C)cc1 was tested. Which cytotoxicity call did it give?
Answer: Its cytotoxicity call is “inactive”.

Question: With COc1ccc(NC(=O)Nc2ccc3c(c2)C(=O)N([C@@H](C)CO)C[C@@H](C)[C@H](CN(C)S(=O)(=O)c2ccc(C)cc2)OCCCC[C@H](C)O3)cc1 as the compound, how does the cytotoxicity call read?
Answer: The cytotoxicity call was “inactive”.

Question: For C[n+]1cc2c3c(ccc2c2ccc4cc5c(cc4c21)OCO5)OCO3.[Cl-], which cytotoxicity call is on record?
Answer: Its cytotoxicity call is “active”.

Question: For [O-][NH2+]N(CCO)CCO, which cytotoxicity call is on record?
Answer: Its cytotoxicity call is “inactive”.

Question: For COc1ccc(C#Cc2ccc([C@H]3[C@H](CO)N4CCCCN(S(=O)(=O)c5cn(C)cn5)C[C@@H]34)cc2)cc1, which cytotoxicity call is on record?
Answer: The cytotoxicity call was “inactive”.

Question: With C[C@@H]1CN([C@H](C)CO)C(=O)c2cccc(NC(=O)CCCCCC(=O)Nc3ccccc3N)c2O[C@@H]1CN(C)Cc1ccc(-c2ccccc2)cc1 as the compound, how does the cytotoxicity call read?
Answer: Its cytotoxicity call is “active”.

Question: Cc1noc(C)c1S(=O)(=O)Nc1ccc2c(c1)CC(=O)N([C@H](C)CO)C[C@H](C)[C@H](CN(C)C(=O)Nc1ccccc1)O2 was tested. Which cytotoxicity call did it give?
Answer: The cytotoxicity call was “inactive”.

Question: How did the cytotoxicity call turn out when CNC[C@H]1OCCCC[C@H](C)Oc2ccc(NC(=O)c3ccncc3)cc2C(=O)N([C@H](C)CO)C[C@@H]1C was run?
Answer: The cytotoxicity call was “inactive”.

Question: C[C@@H]1CN([C@H](C)CO)S(=O)(=O)c2ccc(C#C[C@@H](C)O)cc2O[C@H]1CN(C)C(=O)c1ccncc1 was tested. Which cytotoxicity call did it give?
Answer: Its cytotoxicity call is “inactive”.

Question: How did the cytotoxicity call turn out when C[C@H](CO)N1C[C@H](C)[C@H](CN(C)C(=O)c2cccnc2)Oc2ncc(-c3ccc(C(=O)N(C)C)cc3)cc2C1=O was run?
Answer: The cytotoxicity call was “inactive”.

Question: How did the cytotoxicity call turn out when CO[C@H](C(=O)[C@@H](O)[C@@H](C)O)[C@H]1Cc2cc3cc(O[C@H]4C[C@@H](O[C@H]5C[C@@H](O)[C@@H](O)[C@@H](C)O5)[C@@H](O)[C@@H](C)O4)c(C)c(O)c3c(O)c2C(=O)[C@@H]1O[C@H]1C[C@@H](O[C@H]2C[C@@H](O[C@H]3C[C@@](C)(O)[C@@H](O)[C@@H](C)O3)[C@@H](O)[C@@H](C)O2)[C@@H](O)[C@@H](C)O1 was run?
Answer: Its cytotoxicity call is “active”.

Question: C[C@H]1CN([C@@H](C)CO)S(=O)(=O)c2ccc(C#Cc3ccccc3F)cc2O[C@@H]1CN(C)C(=O)c1ccc2c(c1)OCO2 was tested. Which cytotoxicity call did it give?
Answer: The cytotoxicity call was “inactive”.

Question: C[C@@H]1CN([C@@H](C)CO)C(=O)Cc2cc(NC(=O)Nc3ccc(F)cc3)ccc2O[C@@H]1CN(C)C(=O)Nc1ccc(C(F)(F)F)cc1 was tested. Which cytotoxicity call did it give?
Answer: Its cytotoxicity call is “inactive”.

Question: For CC(C)=CCC[C@@H](C)CCO, which cytotoxicity call is on record?
Answer: Its cytotoxicity call is “inactive”.

Question: How did the cytotoxicity call turn out when COc1cc(N)ccn1 was run?
Answer: Its cytotoxicity call is “active”.

Question: Cc1ccc2nc(-c3ccc(/N=C\c4ccc[nH]4)cc3)sc2c1 was tested. Which cytotoxicity call did it give?
Answer: Its cytotoxicity call is “active”.

Question: CC=Cc1ccc2n(c1=O)C[C@H]1[C@H](CO)[C@@H](C(=O)NC3CCC3)N(S(C)(=O)=O)[C@@H]21 was tested. Which cytotoxicity call did it give?
Answer: The cytotoxicity call was “inactive”.

Question: With COc1ccc(S(=O)(=O)Nc2ccc3c(c2)CC(=O)N([C@@H](C)CO)C[C@H](C)[C@@H](CN(C)S(=O)(=O)c2cccs2)O3)cc1 as the compound, how does the cytotoxicity call read?
Answer: The cytotoxicity call was “inactive”.

Question: Which cytotoxicity call does the source give for C=CCC[C@@H](Cc1ccc(F)cc1)C(=O)O[C@H](CNC(=O)[C@H](CC=C)CC(=O)N(CCO)Cc1ccccc1)c1ccccc1 here?
Answer: Its cytotoxicity call is “inactive”.

Question: Cc1ccc(-c2ccc(OC(=O)c3ccccc3F)cc2)cc1 was tested. Which cytotoxicity call did it give?
Answer: The cytotoxicity call was “inactive”.

Question: C[C@@H]1CN([C@H](C)CO)C(=O)c2cc(NC(=O)Nc3ccc(C(F)(F)F)cc3)ccc2O[C@H]1CN(C)Cc1ccc(Oc2ccccc2)cc1 was tested. Which cytotoxicity call did it give?
Answer: The cytotoxicity call was “inactive”.

Question: COCC#Cc1ccc2c(c1)O[C@H](CN(C)S(=O)(=O)c1cccc(OC)c1)[C@H](C)CN([C@H](C)CO)S2(=O)=O was tested. Which cytotoxicity call did it give?
Answer: Its cytotoxicity call is “inactive”.

Question: How did the cytotoxicity call turn out when C[C@@H]1CN([C@@H](C)CO)C(=O)c2cc(NC(=O)Nc3ccccc3)ccc2O[C@@H](C)CCCCO[C@@H]1CN(C)C(=O)NC1CCCCC1 was run?
Answer: The cytotoxicity call was “inactive”.

Question: For C[C@@H]1CCCCO[C@@H](CN(C)CC2CCCCC2)[C@H](C)CN([C@@H](C)CO)C(=O)c2cc(NC(=O)Nc3ccc(F)cc3)ccc2O1, which cytotoxicity call is on record?
Answer: The cytotoxicity call was “active”.

Question: With C[C@@H]1CN([C@H](C)CO)C(=O)Cc2cc(NC(=O)NC3CCCCC3)ccc2O[C@H]1CN(C)S(=O)(=O)c1cn(C)cn1 as the compound, how does the cytotoxicity call read?
Answer: Its cytotoxicity call is “inactive”.

Question: How did the cytotoxicity call turn out when Cc1ccccc1S(=O)(=O)N(C)C[C@@H]1Oc2ccc(NC(=O)Nc3ccc(Cl)c(Cl)c3)cc2CC(=O)N([C@@H](C)CO)C[C@@H]1C was run?
Answer: Its cytotoxicity call is “active”.

Question: Which cytotoxicity call does the source give for Cc1ccc2nc(Nc3ccccc3)nc(-c3ccccc3)c2c1 here?
Answer: The cytotoxicity call was “inactive”.

Question: C[C@H](CO)N1C[C@H](C)[C@@H](CN(C)C(=O)C2CC2)OCc2cn(nn2)CCCC1=O was tested. Which cytotoxicity call did it give?
Answer: The cytotoxicity call was “inactive”.

Question: For Cc1ccc(S(=O)(=O)Nc2ccc3c(c2)C(=O)N([C@@H](C)CO)C[C@@H](C)[C@@H](CN(C)Cc2ccc(C(F)(F)F)cc2)OCCCC[C@H](C)O3)cc1, which cytotoxicity call is on record?
Answer: Its cytotoxicity call is “inactive”.

Question: Which cytotoxicity call does the source give for C[C@@H]1CN([C@H](C)CO)C(=O)Cc2cc(NC(=O)Nc3ccc(F)cc3)ccc2O[C@@H]1CN(C)CC1CCCCC1 here?
Answer: Its cytotoxicity call is “active”.

Question: Which cytotoxicity call does the source give for C=CCN1C(=O)[C@@]2(O[C@@H](CCO)[C@H]([Si](C)(C)c3ccc(OC)cc3)[C@H]2C)c2cc(N3C(=O)c4cccc5cccc3c45)ccc21 here?
Answer: The cytotoxicity call was “active”.

Question: For CC(C)CC#Cc1ccc2c(c1)O[C@@H](CN(C)Cc1cncnc1)[C@@H](C)CN([C@H](C)CO)S2(=O)=O, which cytotoxicity call is on record?
Answer: Its cytotoxicity call is “inactive”.

Question: CCCNC(=O)N1C[C@@H](O)COC[C@H]2O[C@@H](CC(=O)NCCCN3CCOCC3)CC[C@@H]21 was tested. Which cytotoxicity call did it give?
Answer: Its cytotoxicity call is “inactive”.

Question: CSCC[C@H](NC(=O)[C@H](Cc1ccc(OS(=O)(=O)O)cc1)NC(=O)[C@@H](N)CC(=O)O)C(=O)NCC(=O)N[C@@H](Cc1c[nH]c2ccccc12)C(=O)N[C@@H](CCSC)C(=O)N[C@@H](CC(=O)O)C(=O)N[C@@H](Cc1ccccc1)C(N)=O was tested. Which cytotoxicity call did it give?
Answer: Its cytotoxicity call is “active”.
